# Data as given in PubChem BioAssay (EPA / NIEHS).
# Results filed as inconclusive are left out. Activity calls are given as the source filed them. Rule for the calls: active = hit-call score of the fitted dose curve at least 0.9, where 1 is the maximum; inconclusive = response in the unintended direction; inactive = score below 0.9.
# Target: Estrogen-related receptor gamma (Homo sapiens) (UniProt P62508)
# Experiment: ATG_ERRg_TRANS: Attagene TRANS-FACTORIAL HepG2 Assay for human Estrogen-Related Receptor gamma (ERRg) (AID 2282977);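 note: hits increase reporter signal over DMSO so potencies reflect activators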
# Conditions: HepG2 Attagene TRANS reporter, ERRg transactivation
# Description: ATG_TRANS is a cell-based, multiplexed-readout assay that uses HepG2, a human liver cell line, with measurements taken at 24 hours after chemical dosing in a 24-well plate.ATG_ERRg_TRANS is one of 30 assay component(s) measured or calculated from the ATG_TRANS assay. It is designed to make measurements of mRNA induction, a form of inducible reporter, as detected with fluorescence intensity signals by Reverse transcription polymerase chain reaction (RT-PCR) and Capillary electrophoresis technology.Data from the assay component ATG_ERRg_TRANS was analyzed into 1 assay endpoint. This assay endpoint, ATG_ERRg_TRANS, was analyzed in the positive analysis fitting direction relative to DMSO as the negative control and baseline of activity. Using a type of inducible reporter, measures of mRNA for gain-of-signal activity can be used to understand the reporter gene at the transcription factor-level as they relate to the gene ESRRG. Furthermore, this assay endpoint can be referred to as a primary readout, because this assay has produced multiple assay endpoints where this one serves a reporter gene function. To generalize the intended target to other relatable targets, this assay endpoint is annotated to the nuclear receptor intended target family, where the subfamily is steroidal.
# Human liver HepG2 cells are transiently transfected with multiple reporter transcription units (MRTUs) in 6-well plates using FuGene 6 reagent (Roche; 3 ml FuGene/1 mg DNA). The MRTU constructs are regulated by a cis-regulating element (promoter). […] A major difference between the CIS and TRANS system is that in CIS activities of endogenous TFs are measured, whereas the TRANS assay evaluates changes in activities of exogenous, chimeric NR-Gal4 proteins. […] At the end of 24 hour incubation, total RNA was isolated using TriZol reagent (Invitrogen). The isolated RNA is then reverse-transcribed using oligo(dT) primer and Mo-MLV reverse transcriptase (Invitrogen) with DNAse I (Ambion) treatment for 30 min. The one-tenth of the produced cDNA was amplified by PCR using Taq DNA polymerase (Invitrogen) and two reporter sequence-specific primers. The PCR products were fluorescently labeled by primer extension with 6-arboxyfluorescein (6-FAM) 5'-labeled reporter sequence-specific primer (2 min at 95 C, 20 s at 68 C and 10 min at 72 C) and these products were digested with 5U of HpaI (New England Biolabs) for 2h at 37 C. The fragments were purified using Qiaquick PCR columns (Qiagen), analyzed on an ABI 3130xL genetic analyzer (Applied Biosystems) with peak positions identified by using a set of X-rhodamine (ROX)-labeled MapMarker1000 molecular weight standards (BioVentures). The raw capillary electrophoresis data was processed using Attagraph software (Attagene).
# Sequence of Estrogen-related receptor gamma (Homo sapiens) (P62508 whole entry, looked up): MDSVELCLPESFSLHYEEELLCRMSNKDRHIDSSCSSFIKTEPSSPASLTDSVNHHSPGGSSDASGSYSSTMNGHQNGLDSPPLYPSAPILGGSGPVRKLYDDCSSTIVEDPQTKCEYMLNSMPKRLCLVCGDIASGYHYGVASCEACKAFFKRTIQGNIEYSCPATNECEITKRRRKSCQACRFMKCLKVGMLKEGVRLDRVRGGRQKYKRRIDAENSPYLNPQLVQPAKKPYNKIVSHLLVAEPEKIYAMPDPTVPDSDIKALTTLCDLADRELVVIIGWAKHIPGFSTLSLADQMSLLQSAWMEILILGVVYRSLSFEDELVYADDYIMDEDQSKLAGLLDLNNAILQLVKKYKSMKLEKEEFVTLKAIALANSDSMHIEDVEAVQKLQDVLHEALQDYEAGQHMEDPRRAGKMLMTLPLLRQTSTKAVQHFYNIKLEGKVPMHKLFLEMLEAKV
Structure (SMILES),outcome,AC50
C=C(C)C(=O)OCCCCCC,inactive,–
Cc1cc(-n2nc3ccc(Cl)cc3n2)c(O)c(C(C)(C)C)c1,inactive,–
O=C(O)c1nc(Cl)c(Cl)c(Cl)c1Cl,inactive,–
CCO[Si](CCCN)(OCC)OCC,inactive,–
CCCCCC1CCCC(=O)O1 (stereo not given),inactive,–
NCc1ccccc1,inactive,–
O=C(CC(C(=O)OC1CCCCC1)S(=O)(=O)O)OC1CCCCC1 (stereo not given),inactive,–
CCCCCCCCCCCCCCCCCC[N+](C)(C)C,–,25 µM (active)
CC=CC(=O)O,inactive,–
CCOC(=O)c1ccccc1,inactive,–
O=C(O)Cc1c[nH]c2ccccc12,inactive,–
Cc1cccnc1,inactive,–
COC(=O)/C=C\C(=O)OC,inactive,–
O=C(O)c1cc(Cl)cc(Cl)c1O,inactive,–
CN(C)c1ccc(C(c2ccccc2)c2ccc(N(C)C)cc2)cc1,inactive,–
O=C(c1ccccc1)c1ccccc1O,inactive,–
O=C(Oc1ccccc1)c1ccccc1,inactive,–
NC(=O)c1ccc(N)cc1,inactive,–

Structure (SMILES),outcome,AC50
CC(C)CC(=O)CC(C)C,inactive,–
O=[N+]([O-])c1ccccc1C(F)(F)F,inactive,–
CN1CCCC1,inactive,–
CC/C=C\CC1=C(C)CCC1=O,inactive,–
CN(C)Cc1cc(C(C)(C)C)c(O)c(C(C)(C)C)c1,inactive,–
COC(=O)CCSCCC(=O)OC,inactive,–
CC(C)=CCOC(=O)c1ccccc1,inactive,–
O=S(=O)(O)c1cccc2ccccc12,inactive,–
CC/C=C/CCO,inactive,–
O=C(O)/C=C\C(=O)O,inactive,–
CCCCC(CC)COC(=O)CS (stereo not given),inactive,–
CC/C=C\CCO,inactive,–
O=C(C(=O)c1ccccc1)c1ccccc1,inactive,–
C=CCOC(=O)C(=C)C,inactive,–
CN(C)CCCN1c2ccccc2CCc2ccc(Cl)cc21,inactive,–
CN(C)N=Nc1ccccc1,inactive,–
CCC(C)C1N=C(C)C(C)S1 (stereo not given),inactive,–
